The values below come from PubChem BioAssay AID652015 (National Center for Advancing Translational Sciences (NCATS), 2013).

Records with an inconclusive call do not appear. A call without a number means that no potency is given here. Activity calls are given as the source filed them. Calls come from the whole dose curve; as a rule, active = well fitted inhibition curve with a large enough effect; inconclusive = small, poorly fitted or top-dose-only effect; inactive = no such curve, though single readings can be large or run the other way.
Potency is the fitted concentration of half-maximal effect.

This assay deals with Coelenterazine h 2-monooxygenase (Renilla reniformis) (UniProt P27652). The experiment in a line: qHTS Assay for Inhibitors of Sea Pansy Luciferase from the GSK Published Protein Kinase Inhibitor Set. The settings on record: purified Renilla luciferase, luminescence; series mostly up to 57.5 µM. The source says: FLuc (firefly luciferase) is the prototypical bioluminescent reporter gene from Photinus pyralis.[1] The enzyme catalyzes the oxidation luciferin via luciferin-AMP to produce light. FLuc is used in cell-based reporter gene-based assays for screening small molecule chemical libraries. However, small molecule luciferase inhibitors present in most large chemical libraries are often enriched in the output of high throughput screens using this reporter sometimes complicating interpretation and candidate selection.
Chain of Coelenterazine h 2-monooxygenase (Renilla reniformis) (P27652 whole entry, looked up): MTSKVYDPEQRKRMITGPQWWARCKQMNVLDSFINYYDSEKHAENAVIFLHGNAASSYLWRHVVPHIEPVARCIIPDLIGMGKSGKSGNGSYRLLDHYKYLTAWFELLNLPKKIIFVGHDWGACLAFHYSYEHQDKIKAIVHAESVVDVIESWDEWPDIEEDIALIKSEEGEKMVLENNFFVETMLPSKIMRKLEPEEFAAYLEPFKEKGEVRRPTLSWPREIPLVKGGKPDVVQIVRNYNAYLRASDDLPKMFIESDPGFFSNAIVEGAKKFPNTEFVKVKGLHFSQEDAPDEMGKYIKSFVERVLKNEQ
RLuc is a bioluminescent reporter gene luciferase from Renilla reniformis, also known as the sea pansy. RLuc uses the luciferin substrate coelenterazine. RLuc is often used in combination with the nonhomologous luciferase FLuc (firefly luciferease) as a trasfection or pathway normalization control. Recently, non-homologous reporters have been described for high throughput screening 'coincidence' reporter gene strategies.
1. Fan F, Wood KV (2007) Bioluminescent assays for high-throughput screening. Assay Drug Dev Technol 5: 127-136.
2. Thorne N, Inglese J, Auld DS (2010) Illuminating insights into firefly luciferase and other bioluminescent reporters used in chemical biology. Chem Biol 17: 646-657.
3. […] Chem Biol 19: 1060-1072.
4. Michelini E, Cevenini L, Mezzanotte L, Coppa A, Roda A (2010) Cell-based assays: fuelling drug discovery. Anal Bioanal Chem 398: 227-238.
5. Cheng KC, Inglese J (2012) A coincidence reporter-gene system for high-throughput screening. Nat Methods 9: 937.
Biochemical renilla luciferase enzyme assay
NCGC Assay Protocol Summary:
Reagents: 50mM Tris acetate, pH 7.5; 100uM NaCl; 5uM Coelenterazine H (Promega #S2011); 0.01% Tween-20; 0.05% BSA; 1nM R. reniformis luciferase (Nanolight Technologies #314)
Control compounds used were a known renilla luciferase inhibitor BTS (Tocris Biosciences #1870) and DMSO.
Three microliters containing renilla luciferase substrate in buffer (final concentrations: 50mM Tris acetate, pH 7.5, 100uM NaCl, 0.01% Tween-20, 0.05% BSA, 5uM coelenterazine h) are dispensed into each well of a Greiner white, solid-bottom 1536-well format plate using a flying reagent dispenser (FRD). These assay plates were then treated with 23nL of compound or DMSO using a Kalypsys pin tool, which allows for delivery of a 7-point interplate titration of each compound to the assay plate (quantitative HTS), with final compound concentrations ranging from approximately 60uM to 300pM. One microliter of renilla luciferase in 50mM Tris-acetate buffer was then delivered by FRD to each well for a final enzyme concentration of 1nM. Luciferase activity was then measured using an Envision plate reader (PerkinElmer), with an average incubation time of 2 min.
In the case of `Cc1ccc2c(-c3ccnc(Nc4ccccc4)n3)c(-c3ccc(F)cc3)nn2n1`, the Potency result was “inactive”.
Turning to `CCn1c(-c2nonc2N)nc2c(C#CC(C)(C)O)nc(CN3CCCC3)cc21`, the Potency entry is “inactive”.
With `COc1ccccc1Nc1ncc(-c2ccccc2)o1`, the Potency result is “inactive”.
Consider `CCOc1ccc2c(-c3ccnc(Nc4cccc(C(F)(F)F)c4)n3)cnn2n1`, for which the Potency result is “inactive”.
Then `COc1cccc(-n2cnc3c(NN=Cc4ccncc4)ncnc32)c1`, with “inactive”; and `O=C(Nc1n[nH]c2nc(-c3ccc(O)cc3)c(Br)cc12)C1CC1`, with “inactive”.
On to `Nc1ncnc2occ(-c3ccc(NC(=O)Nc4cccc(C(F)(F)F)c4)cc3)c12`, for which the Potency result was “inactive”.
As for `COc1cc(C=NNc2ncnc3c2cnn3-c2ccccc2)ccc1O`, the Potency result is “inactive”.
Consider `COC(=O)Nc1nc2ccc(Oc3ccc(NC(=O)Nc4cccc(Br)c4)cc3)cc2[nH]1`, for which the Potency entry is “inactive”.
On to `O=C(OC1CNC(C#Cc2cc3ncnc(Nc4ccc(OCc5cccc(F)c5)c(Cl)c4)c3s2)C1)N1CCOCC1` (stereo not given), for which the Potency result is “inactive”.
`O=S1CCN(Cc2ccc(-c3ccc4ncnc(Nc5ccc(OCc6ccccc6)c(F)c5)c4c3)o2)CC1`: the Potency result was “inactive”.
In the case of `N#Cc1c(NC(=O)c2ccccc2F)sc2c1CCCC2` it was “inactive”; in that of `CCc1ccc(Oc2nccc(-c3c(-c4ccc(F)cc4)ncn3C3CCNCC3)n2)cc1`, “inactive”; in that of `COc1ccc(COc2ccc(Cc3cnc(N)nc3N)cc2OC)cc1`, “inactive”.
Regarding `CN(C)c1ccc2[nH]c(O)c(C=Nc3ccc(S(N)(=O)=O)cc3)c2c1`, the Potency is 5.8 µM (active).
For `Nc1nccc(-c2c(-c3ccc(F)cc3)ncn2C2CCC(O)CC2)n1` (stereo not given), the Potency result was “inactive”.
For the compound `NS(=O)(=O)c1cccc(N=Cc2c(O)[nH]c3ccccc23)c1`, the Potency entry is “inactive”.
Turning to `c1ccc(-c2nc3n(c2-c2ccc4c(c2)OCO4)CCC3)nc1`, the Potency entry was “inactive”.
Take `CNC(=O)c1cccc(C#Cc2cncnc2Nc2ccc(OCc3cccc(F)c3)c(Cl)c2)c1`: the Potency entry was “inactive”.
Regarding `CCn1c(-c2nonc2N)nc2cnc(Oc3cccc(NC(=O)c4ccc(OCCN5CCOCC5)cc4)c3)cc21`, the Potency entry was “inactive”.
Take `Nc1nc(-c2ccc(F)cc2)c(-c2ccc3ncccc3n2)s1`: the Potency entry was “inactive”.
For `Fc1ccc(-c2ncn(CCCN3CCOCC3)c2-c2ccncc2)cc1`, the Potency entry is “inactive”.
Consider `Cc1ccc(C(=O)NC2CCCCC2)cc1-c1ccc(C(=O)NCC2CC2)cc1`, for which the Potency result was “inactive”.
With `CCOc1nccc2c1nc(-c1nonc1N)n2CC`, the Potency result was “inactive”.
On to `Cc1ccc(Nc2ccnc(Nc3cccc(C(N)=O)c3)n2)cc1O`, for which the Potency entry is “inactive”.
As for `Fc1cccc(COc2ccc(Nc3ncnc4sc(-c5ccco5)cc34)cc2Cl)c1`, the Potency entry was “inactive”.
In the case of `FC(F)(F)c1ccc(-c2nn3ncccc3c2-c2ccnc(Nc3ccc4c(c3)OCCO4)n2)cc1`, the Potency entry was “inactive”.
In the case of `Nc1nccc(C#Cc2cncnc2Nc2ccc(OCc3cccc(F)c3)c(Cl)c2)n1` it was “inactive”; in that of `COc1cc2ncn(-c3cc(OCc4ccccc4S(C)(=O)=O)c(C#N)s3)c2cc1OC`, “inactive”; in that of `COc1cccc(-n2ncc3c(NN=Cc4ccc(C(=O)NCCN(C)C)cc4)ncnc32)c1`, “inactive”.
In the case of `COc1cccc(-n2ncc3c(NN=Cc4ccc(F)cc4)ncnc32)c1` it was “inactive”; in that of `CS(=O)(=O)CCNCc1ccc(-c2ccc3ncnc(Nc4ccc(OCc5ccccc5)c(C(F)(F)F)c4)c3c2)o1`, “inactive”.
Consider `NC(=O)c1sc(-n2cnc3ccc(C(F)(F)F)cc32)cc1OCc1ccccc1Br`, for which the Potency result is “inactive”.
`Cc1ccc(NC(=O)CC2CC2)cc1-c1ccc(C(=O)NCC2CC2)cc1`: the Potency result was “inactive”.
As to `CC1=C(C(=O)Nc2ccc3[nH]ncc3c2)C(c2ccc(Cl)c(Cl)c2)CC(=O)N1` (stereo not given), the Potency result is “inactive”.
In the case of `c1ccc(COc2ccc(Nc3ncnc4ccc(-c5ccco5)cc34)cc2)cc1` it was “inactive”; in that of `NC(=O)c1ccc(Oc2nccc(-c3c(-c4ccc(F)cc4)ncn3C3CCNCC3)n2)cc1`, “inactive”; in that of `Fc1ccc(-c2ncn(C3CCNCC3)c2-c2ccnc(Oc3ccc(Cl)cc3)n2)cc1`, “inactive”.
Turning to `CNC(=O)c1cncc(C=Cc2ccccc2C)c1`, the Potency entry is “inactive”.
Turning to `NS(=O)(=O)c1ccc(Nc2cc(-c3cccc(O)c3)[nH]n2)cc1`, the Potency result was “inactive”.
